# From PubChem
# Compounds with a hit are over-represented: about 19% of the library has one in this group of screens.
# IL-1B inflam inh = qHTS for Inhibitors of Inflammasome Signaling: IL-1-beta AlphaLISA Primary Screen; activity change, % at 57.5 µM; THP-1 LPS/ATP IL-1B secretion, AlphaLISA, 16 h; stronger effect = lower value; 4.7% of 360,000 active; AID 743279, 2014; in the data active = activity change below about -50%; inconclusive = mostly about -30% to -49%
#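 THP-1 cells pretreated 1 hr with compounds (up to 57.5 uM final), then stimulated with LPS (250 ng/mL final) plus ATP (1.25 mM final); secreted IL-1B measured by AlphaLISA after 16 hr, decreased signal indicating inhibition.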
# DT40 TDP1 no CPT = qHTS for Inhibitors of human tyrosyl-DNA phosphodiesterase 1 (TDP1): qHTS in cells in absence of CPT | AID 686978, 2013 | DT40 Tdp1-/- hTDP1 cells, no CPT, ATP luminescence, 48 h | Potency, µM (series often up to 46.2 µM), without a hit: at the top dose activity change, negative = growth inhibition, hits mostly inhibitors | 15% of 420,000 active; note: potency is the fitted concentration of half-maximal effect; nearly all actives have a fitted effect of over 55% in size
#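 Stably hTDP1-transfected Tdp1-null chicken DT40 cells were treated with library compounds minus camptothecin and grown for at least 48 hr at 37 °C, after which cellular ATP was quantified by luminescence.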
# TDP1 cell CPT = qHTS for Inhibitors of human tyrosyl-DNA phosphodiesterase 1 (TDP1): qHTS in cells in presence of CPT; chicken DT40 Tdp1-/-;hTDP1 cells + 20 nM CPT, ATP luminescence, 48 h; Potency, µM (series often up to 46.2 µM), without a hit: at the top dose activity change, negative = growth inhibition, usual class: inhibitors; 12% of 420,000 active; AID 686979, 2013; note: potency is the fitted concentration of half-maximal effect; nearly all actives have a fitted effect of over 55% in size
#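 Chicken DT40 Tdp1-/- cells stably complemented with human TDP1 were seeded at 400 cells/well in medium containing 20 nM camptothecin, exposed to pin-transferred compounds, and grown at 37 °C for at least 48 hr. Viability was read as ATP luminescence.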
# HT1080NT lethal = qHTS for induction of synthetic lethality in tumor cells producing 2HG: qHTS for the HT-1080-NT fibrosarcoma cell line; HT-1080-NT fibrosarcoma viability, CellTiter-Glo ATP luminescence, 48 h; Potency, µM (top dose mostly 46.1 µM), for inactives: top-dose activity, negative = less viability, most hits filed as cytotoxic; AID 686970, 2013; 1.6% of 360,000 active;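 note: NT is the 2HG producing partner of a matched IDH1 knockdown line; potency is the fitted concentration of half-maximal effect; 0% = DMSO-treated cells and -100% = media-only wells without cells; nearly all actives have a fitted effect of over 55% in size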
#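 Viability of the 2HG-overproducing fibrosarcoma line after 48 hours of compound exposure at 37 degrees C was determined by luminescence with CellTiter-Glo, and concentration-effect curves were then fitted and categorized.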
# HT1080 IDH1KD tx = qHTS for induction of synthetic lethality in tumor cells producing 2HG: qHTS for the HT-1080-IDH1KD cell line | HT-1080 IDH1 knockdown viability, ATP luminescence, 48 h | Potency, µM (series often up to 46.1 µM), inactives show at the top dose activity, negative = toxicity, actives largely listed as cytotoxic | 2% of 360,000 active;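 note: potency is the fitted concentration of half-maximal effect; 0% = DMSO wells and -100% = cell-free medium wells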
#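 IDH1KD HT-1080 cells, 750/well, RPMI + 5% FBS; compound pinned after 2 h settling; 48 h, 37 °C; CellTiter-Glo luminescence; % activity normalised to DMSO and no-cell wells; curves fitted, classed by r2 and efficacy.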
# * hit, by the source's call; ? = inconclusive; / = no result shown; [ ] = another dose, or the depositor's remark. Unless noted, calls come from the whole dose curve; as a rule, active = well fitted curve in the direction sought with a large enough effect; inconclusive = small, poorly fitted or top-dose-only effect, or another doubt; inactive = no such curve, though single readings can be large; an effect the other way counts as inactive or inconclusive. Unless noted, % is set by controls: 0 for no effect and ±100 for the full control effect.
SMILES,IL-1B inflam inh,DT40 TDP1 no CPT,TDP1 cell CPT,HT1080NT lethal,HT1080 IDH1KD tx
Cc1cc(S(=O)(=O)N2CCN(CC(=O)NCCc3cccs3)CC2)ccc1Br,15.0,?,?,-3.4%,-11.1%
O=C(NCC(=O)N(Cc1ccccc1)C(C(=O)NCC1CCCO1)c1ccccc1)c1ccco1 (configuration not stated),-16.6,-29.8%,-10.5%,15.3%,14.4%
Cc1ccc(-c2nc3ccc(Cl)cn3c2Cc2cccc(F)c2)cc1,-14.1,?,20.6µM*,?,?
CSc1ccc(CCNS(=O)(=O)c2cc(-c3cc(C)no3)ccc2C)cc1,/,20.6µM*,?,/,/
Cc1ccc(C(=O)ON=C2CCN(c3ccc([N+](=O)[O-])cc3)CC2)cc1,4.8,?,?,-4.7%,-16.2%
Cc1[nH]c(=O)[nH]c(=O)c1S(=O)(=O)N1CCCC1,6.0,-6.4%,-0.5%,-1.8%,9.7%
CC(SC1CCCC1)C(=O)NC(C)(C#N)C(C)C (configuration not stated),28.6,-12.1%,-4.9%,-2.6%,2.9%
O=C(C1=C[C@H](c2coc3ccccc3c2=O)C[C@H](OCCCCO)O1)N1CCN(Cc2ccc3c(c2)OCO3)CC1,/,16.4µM*,20.6µM*,-2.7%,-0.8%
CCOC(=O)C1CCN(c2cc3c(cc2NC(=O)c2ccccc2F)n(C)c(=O)n3C)CC1,55.5,-14.8%,-24.4%,26.2%,10.6%
COc1ccc2nc3oc(C(=O)N(C)c4ccc(Cl)cc4)cc3cc2c1,/,?,-22.5%,/,/
CC(C)(C)NC(=S)NNC(=O)[C@H]1C[C@@H]1c1ccccc1,1.1,?,?,0.5%,-10.8%
Cc1ccccc1Nc1nc(N)nc(COC(=O)[C@@H](NC(=O)c2ccccc2Cl)C(C)C)n1,19.0,?,?,7.0%,2.9%
CNC(=O)C[C@H]1C(=O)N(C2CCCCC2)C[C@@H]1c1ccc(Br)cc1,11.2,-1.4%,1.2%,3.1%,0.6%
CCCN1CCN(CC(=O)Nc2cc(OCC)ccc2OCC)CC1,-10.5,?,-15.2%,-3.5%,11.1%
Cc1oc(C)c2c(=O)ccc3c(c12)OC(N)=C(C#N)C3c1ccccc1Cl (configuration not stated),?,?,?,1.2%,8.1%
CC(N)c1csc(NC(=O)Nc2cccc(C(F)(F)F)c2)n1 (configuration not stated),-102.2*,?,?,18.4µM*,23.1µM*
CC1(C)CCc2cc(O)ccc2O1,/,-3.9%,-0.1%,14.2%,20.0%
CCCCN(CC)CCNC(=O)c1cc2c(=O)n(C)c3ccccc3c2n1C,-80.0*,14.6µM*,18.4µM*,?,?
COc1ccc(C(=O)Nc2ccc(-c3ccc(C)o3)cc2)cc1S(=O)(=O)N1CCOCC1,-19.4,20.6µM*,?,/,/
COc1ccc(C(=O)N2CCCCC2c2cc(C(=O)Nc3cccc(C#N)c3)no2)cc1 (configuration not stated),-11.9,?,23.1µM*,10.8%,0.0%
Cc1ccc(-c2nn(-c3ccc(F)cc3F)c3c2cnc2ccc(F)cc23)cc1,/,-29.6%,-12.5%,/,/
COc1ccccc1C1CN(CC(=O)NCC2OCCc3ccccc32)Cc2ccccc2O1 (configuration not stated),/,-15.1%,2.8%[9.04 µM],/,/
CCN(c1cccc(C)c1)c1ncnc2nc[nH]c12,-4.4,-29.8%,-27.6%,2.1%,6.8%
CCOC(=O)c1c(S(=O)(=O)N2CCC(C(=O)Nc3cccc(C#N)c3)CC2)c(C)n(C)c1C,/,-20.2%,-23.2%,/,/
c1ccc(CSc2ncccn2)cc1,-4.7,-24.1%,-3.3%,0.7%,19.4%
SMILES,IL-1B inflam inh,DT40 TDP1 no CPT,TDP1 cell CPT,HT1080NT lethal,HT1080 IDH1KD tx
CC1Cc2ccccc2N1C(=O)COc1nc2ccccc2nc1N1CCOCC1 (configuration not stated),-3.1,9.2µM*,7.31µM*,6.2%,11.6%
N/C(Cc1ccc(Cl)cc1)=N\OC(=O)C1CCCCC1,10.5,-16.7%,-25.3%,-0.8%,-3.2%
O=C(Nc1cccc(S(=O)(=O)N2CCCCCC2)c1)C1CCN(C(=O)c2ccc(F)cc2)CC1,-3.8,?,?,-10.6%,-2.5%
COc1ccc(-c2oc(=O)c3cc(OC)c(OC)cc3c2/C=C/c2ccc(OC(C)=O)cc2)cc1,-24.7,9.2µM*,20.6µM*,-22.3%,?
Cc1cc(C)n(CC(=O)O)c(=O)c1[N+](=O)[O-],-5.2,0.1%,5.0%,-1.5%,-3.3%
O=C(NCCCN1CCN(c2cccc(Cl)c2)CC1)C1CCC(=O)N1Cc1ccccc1Cl (configuration not stated),-54.9*,?,16.4µM*,-26.3%,?
COc1cccc(CNC(=O)CN2C(=O)N(c3ccc(C)cc3C)S(=O)(=O)c3ccccc32)c1OC,/,20.6µM*,?,/,/
O=C(CCn1c(=O)c2cccn2c2cccnc21)N1CCN(c2cccc(Cl)c2)CC1,22.9,14.6µM*,18.4µM*,3.5%,5.3%
Cc1ccc(/C=C/C(=O)N2CCN(c3cccc(C(F)(F)F)c3)CC2)cc1,-5.5,-7.5%,-17.9%,?,?
CC(C)CN(C(=O)COC(=O)c1cc2ccccc2cc1O)c1c(N)n(Cc2ccccc2)c(=O)[nH]c1=O,-54.4*,?,?,?,-15.1%
CCc1cccc(N=c2c([N+](=O)[O-])nn(-c3ccc(Cl)cc3)n2O)c1,5.3,?,20.6µM*,-19.6%,?
O=C(c1ccc2c(Cl)c3c(nc2c1)CCCC3)N1CCC(N2CCCCC2)CC1,-69.4*,?,?,-14.3%,-29.3%
COc1ccc(N2CCN(S(=O)(=O)c3ccc4c(c3)CCCN4C(C)=O)CC2)cc1,/,?,16.4µM*,/,/
CCc1ccc(NC(=O)CSc2nnc(SCC(=O)Nc3ccc(CC)cc3)n2N)cc1,25.9,-8.1%,8.6%,?,?
CCc1c(C)nc2nncn2c1NCc1ccc(OC)cc1,/,18.4µM*,16.4µM*,/,/
COc1ccc(CCn2c(SCCN3CCCCC3)nc3ccccc3c2=O)cc1OC,-28.3,16.4µM*,?,2.9%,3.4%
COC(=O)COc1ccc(S(=O)(=O)N2CCCCCC2)cc1,18.5,-4.9%,7.1%,1.4%,5.9%
COCC(=O)OC/C(O)=C(\C#N)c1nc2ccccc2[nH]1,-103.9*,2.59µM*,2.91µM*,-7.3%,-8.6%
COc1ccccc1NC(=O)C(Cc1ccccc1)NS(=O)(=O)c1ccc2c(c1)c(=O)n(C)c(=O)n2C (configuration not stated),/,?,23.1µM*,/,/
